Several values for one entry are separate records, joined by “and”; a condition that tells them apart may be missing. Identical values can stand only once. Some compounds were tested as several samples or in several runs, with calls that do not always agree. Activity calls are given as the source filed them. How the source made its calls: active means hit-call score of the fitted dose curve at least 0.9, where 1 is the maximum; inactive means score below 0.9.
read-out: Intercellular Adhesion Molecule 1 (ICAM1), ICAM1 (gene 3383); assay: BSK_BE3C_ICAM1: BioMAP Diversity Plus: BE3C Assay for Intercellular Adhesion Molecule 1 (ICAM1) Biomarker Activity (AID 2284278); settings: primary human bronchial epithelial cells;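 on outcome: cell-surface ICAM-1 protein level quantified by ELISA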
Method in brief: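 Primary human bronchial epithelial cells were exposed to compound for 24 h, after which cell-surface ICAM-1 was quantified by ELISA. Activity was fitted in the gain-of-signal direction against DMSO as negative control and baseline.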

Which outcome does the source give for `O=C(O)C(F)(OC(F)(F)C(F)(OC(F)(F)C(F)(OC(F)(F)C(F)(F)C(F)(F)F)C(F)(F)F)C(F)(F)F)C(F)(F)F` (stereo not given) here?
Its outcome is “inactive”.

With `FC(F)(F)C(F)(F)C(F)(F)C(F)(F)C(F)(F)C(F)(F)CCS` as the compound, how does the outcome read?
Its outcome is “inactive”.

With `C=C(C)C(=O)OCC(F)(F)C(F)(F)C(F)(F)C(F)(F)C(F)(F)C(F)(F)C(F)(F)F` as the compound, how does the outcome read?
The outcome was “inactive”.

With `FC(F)(F)C(F)(F)C(F)(F)C(F)(F)CCI` as the compound, how does the outcome read?
Its outcome is “inactive”.

With `O=C(O)C(F)(F)C(F)(F)C(F)(F)F` as the compound, how does the outcome read?
Its outcome is “inactive”.

With `N=C(N)C(F)(F)C(F)(F)C(F)(F)C(F)(F)C(F)(F)C(F)(F)C(F)(F)F` as the compound, how does the outcome read?
Its outcome is “inactive”.

For `O=C(O)C(F)(OC(F)(F)C(F)(OC(F)(F)C(F)(F)C(F)(F)F)C(F)(F)F)C(F)(F)F` (stereo not given), which outcome is on record?
The outcome was “inactive”.

How did the outcome turn out when `O=C(O)C(F)(F)C(F)(F)C(F)(F)C(F)(F)C(F)(F)C(F)(F)C(F)(F)C(F)(F)C(F)(F)C(F)(F)C(F)(F)C(F)(F)C(F)(F)F` was run?
Its outcome is “inactive”.

Which outcome does the source give for `FC(F)(F)C(F)(F)C(F)(F)N(C(F)(F)C(F)(F)C(F)(F)F)C(F)(F)C(F)(F)C(F)(F)F` here?
The outcome was “inactive”.

`O=C(O)C=C(C(F)(F)F)C(F)(F)F` was tested. Which outcome did it give?
The outcome was “inactive”.

With `O=C(O)C(F)(F)C(F)(F)F` as the compound, how does the outcome read?
The outcome was “inactive”.

With `FC(F)(I)C(F)(F)C(F)(F)C(F)(F)I` as the compound, how does the AC50 read?
The AC50 was 44.1 µM (active) and 41.4 µM (active) and 55.3 µM (active).

For `OCC(F)(F)C(F)(F)C(F)(F)F`, which outcome is on record?
Its outcome is “inactive”.

Which outcome does the source give for `FC(F)(F)C(F)(F)C(F)(F)C(F)(F)C(F)(F)C(F)(F)C(F)(F)Br` here?
Its outcome is “inactive”.

`OCC(F)(F)C(F)(F)C(F)(F)C(F)F` was tested. Which outcome did it give?
The outcome was “inactive”.

For `OCCCC(F)(F)C(F)(F)C(F)(F)C(F)(F)C(F)(F)C(F)(F)C(F)(F)F`, which AC50 is on record?
The AC50 was 53.8 µM (active) and 51.3 µM (active).

With `O=S(=O)(OCC(F)F)C(F)(F)F` as the compound, how does the outcome read?
Its outcome is “inactive”.

How did the outcome turn out when `O=S(=O)(O)C(F)(F)C(F)(F)C(F)(F)C(F)(F)C(F)(F)C(F)(F)C(F)(F)F` was run?
The outcome was “inactive”.

For `OCC(F)(F)C(F)(F)C(F)(F)C(F)(F)C(F)(F)C(F)(F)F`, which outcome is on record?
The outcome was “inactive”.

Which AC50 does the source give for `C=CC(=O)OCC(F)(F)C(F)(F)C(F)(F)C(F)(F)COC(=O)C=C` here?
The AC50 was 26.3 µM (active) and 25.9 µM (active).

With `O=C(O)C(F)(F)C(F)(F)C(F)(F)C(F)(F)C(F)(F)C(F)(F)C(F)(F)C(F)(F)C(F)(F)C(F)F` as the compound, how does the AC50 read?
Its AC50 is 20.3 µM (active) and 21.1 µM (active).

Which outcome does the source give for `C=C(C)C(=O)OCC(F)(F)C(F)(F)C(F)(F)F` here?
The outcome was “inactive”.

Which outcome does the source give for `FC(F)(F)C(F)(F)CNCC(F)(F)C(F)(F)F` here?
Its outcome is “inactive”.

Which outcome does the source give for `COC(=O)CCC(F)(F)C(F)(F)C(F)(F)C(F)(F)F` here?
Its outcome is “inactive”.

`CC(C)(C)C(=O)CC(=O)C(F)(F)C(F)(F)C(F)(F)F` was tested. Which outcome did it give?
The outcome was “inactive”.

With `O=C(O)C(F)(F)C(F)(F)C(F)(F)C(F)(F)C(F)(F)C(F)(F)C(F)(F)C(F)(F)Cl` as the compound, how does the AC50 read?
The AC50 was 45.1 µM (active) and 45.8 µM (active).

Which outcome does the source give for `OCC(F)(F)C(F)(F)C(F)(F)C(F)(F)C(F)(F)C(F)F` here?
Its outcome is “inactive”.

read-out: Interferon-inducible T-cell alpha chemoattractant (ITAC), CXCL11 (gene 6373); assay: BSK_BE3C_ITAC: BioMAP Diversity Plus: BE3C Assay for Interferon-inducible T-cell alpha chemoattractant (ITAC) Biomarker Activity (AID 2284279); settings: primary human bronchial epithelial cells
Method in brief: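 BE3C cells (human primary bronchial epithelium), 24 h compound exposure, I-TAC by ELISA, DMSO = negative control/baseline, positive fitting direction.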

How did the outcome turn out when `O=C(O)C(F)(OC(F)(F)C(F)(OC(F)(F)C(F)(OC(F)(F)C(F)(F)C(F)(F)F)C(F)(F)F)C(F)(F)F)C(F)(F)F` (stereo not given) was run?
The outcome was “inactive”.

With `FC(F)(F)C(F)(F)C(F)(F)C(F)(F)C(F)(F)C(F)(F)CCS` as the compound, how does the outcome read?
The outcome was “inactive”.

For `C=C(C)C(=O)OCC(F)(F)C(F)(F)C(F)(F)C(F)(F)C(F)(F)C(F)(F)C(F)(F)F`, which outcome is on record?
The outcome was “inactive”.

How did the outcome turn out when `FC(F)(F)C(F)(F)C(F)(F)C(F)(F)CCI` was run?
The outcome was “inactive”.

How did the outcome turn out when `O=C(O)C(F)(F)C(F)(F)C(F)(F)F` was run?
The outcome was “inactive”.

How did the outcome turn out when `N=C(N)C(F)(F)C(F)(F)C(F)(F)C(F)(F)C(F)(F)C(F)(F)C(F)(F)F` was run?
The outcome was “inactive”.

Which outcome does the source give for `O=C(O)C(F)(OC(F)(F)C(F)(OC(F)(F)C(F)(F)C(F)(F)F)C(F)(F)F)C(F)(F)F` (stereo not given) here?
Its outcome is “inactive”.

Which results are given for `O=C(O)C(F)(F)C(F)(F)C(F)(F)C(F)(F)C(F)(F)C(F)(F)C(F)(F)C(F)(F)C(F)(F)C(F)(F)C(F)(F)C(F)(F)C(F)(F)F`?
AC50: 25.9 nM (active); outcome: inactive

Which outcome does the source give for `FC(F)(F)C(F)(F)C(F)(F)N(C(F)(F)C(F)(F)C(F)(F)F)C(F)(F)C(F)(F)C(F)(F)F` here?
The outcome was “inactive”.

For `O=C(O)C=C(C(F)(F)F)C(F)(F)F`, which outcome is on record?
Its outcome is “inactive”.

How did the outcome turn out when `O=C(O)C(F)(F)C(F)(F)F` was run?
Its outcome is “inactive”.

`FC(F)(I)C(F)(F)C(F)(F)C(F)(F)I` was tested. Which AC50 did it give?
The AC50 was 46.2 µM (active) and 51.9 µM (active) and 49.2 µM (active).

Which outcome does the source give for `OCC(F)(F)C(F)(F)C(F)(F)F` here?
Its outcome is “inactive”.

For `FC(F)(F)C(F)(F)C(F)(F)C(F)(F)C(F)(F)C(F)(F)C(F)(F)Br`, which outcome is on record?
Its outcome is “inactive”.

Which outcome does the source give for `OCC(F)(F)C(F)(F)C(F)(F)C(F)F` here?
The outcome was “inactive”.

`OCCCC(F)(F)C(F)(F)C(F)(F)C(F)(F)C(F)(F)C(F)(F)C(F)(F)F` was tested. Which AC50 did it give?
The AC50 was 45.9 µM (active) and 46.9 µM (active).

`O=S(=O)(OCC(F)F)C(F)(F)F` was tested. Which outcome did it give?
Its outcome is “inactive”.

For `O=S(=O)(O)C(F)(F)C(F)(F)C(F)(F)C(F)(F)C(F)(F)C(F)(F)C(F)(F)F`, which outcome is on record?
Its outcome is “inactive”.

Which outcome does the source give for `OCC(F)(F)C(F)(F)C(F)(F)C(F)(F)C(F)(F)C(F)(F)F` here?
The outcome was “inactive”.

Which AC50 does the source give for `C=CC(=O)OCC(F)(F)C(F)(F)C(F)(F)C(F)(F)COC(=O)C=C` here?
The AC50 was 45.3 µM (active) and 39.4 µM (active).

`O=C(O)C(F)(F)C(F)(F)C(F)(F)C(F)(F)C(F)(F)C(F)(F)C(F)(F)C(F)(F)C(F)(F)C(F)F` was tested. Which AC50 did it give?
Its AC50 is 9.92 µM (active) and 11.3 µM (active).

How did the outcome turn out when `C=C(C)C(=O)OCC(F)(F)C(F)(F)C(F)(F)F` was run?
The outcome was “inactive”.

With `FC(F)(F)C(F)(F)CNCC(F)(F)C(F)(F)F` as the compound, how does the outcome read?
The outcome was “inactive”.

For `COC(=O)CCC(F)(F)C(F)(F)C(F)(F)C(F)(F)F`, which outcome is on record?
The outcome was “inactive”.

For `CC(C)(C)C(=O)CC(=O)C(F)(F)C(F)(F)C(F)(F)F`, which outcome is on record?
The outcome was “inactive”.

With `O=C(O)C(F)(F)C(F)(F)C(F)(F)C(F)(F)C(F)(F)C(F)(F)C(F)(F)C(F)(F)Cl` as the compound, how does the AC50 read?
The AC50 was 40.8 µM (active) and 23.3 µM (active).

`OCC(F)(F)C(F)(F)C(F)(F)C(F)(F)C(F)(F)C(F)F` was tested. Which outcome did it give?
Its outcome is “inactive”.

Reference: PubChem BioAssay (EPA / NIEHS)
